# Reference: PubChem BioAssay (NCI)
# This is part of a sample that, as a whole, favours compounds with a hit. Of some 83,000 tested, about 20% had one in any assay.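 Assay: single dose, 48 h. Readout: percent growth (0 = no net growth; negative = cell death). Active: <10.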 Unmarked numbers belong to inactive results. Active and inactive are the calls of the source.
# System: ACHN renal
# Experiment: NCI-60 one-dose screen, 48 h (100 = growth as untreated, 0 = no growth, -100 = all killed)
# Conditions: 10 µM unless noted
# Protocol: Growth inhibition of the ACHN human tumor cell line is measured as a screen for anti-cancer activity. Cells are grown in 96 well plates and exposed to the test compound for 48 hours. Compounds are tested at a single concentration, which is 10^-5 M for most compounds. The reported endpoint is percent growth (GI% or GIPRCNT), where numbers from 0 - 100% represent growth inhibition, and numbers from -100% - 0 represent cell death. For example, a value of 40 represents 60% growth inhibition. A value of 0 means no net growth occurred over the course of the experiment. A value of -40 indicates 40% of cells at the beginning of the experiment died by the end of the experiment. A value of -100 means all cells are dead at the end of the experiment.
# NCI-60 Human Tumor Cell Lines Screen was performed using the standard one-dose NCI protocol, which is described in more detail at https://dtp.cancer.gov/discovery_development/nci-60/default.htm.
# Compounds with GIPRCNT values below 10 were considered active. Activity score was based on GIPRCNT using the following formula: […]
# Score is 0 for GIPRCNT values of 100 or above, 50 for GIPRCNT values of 0, and 100 for GIPRCNT values of -100.
row,SMILES,growth
1,N#Cc1c(NC(=O)c2ccco2)[n+]([O-])c2ccccc2[n+]1[O-],110%
2,COc1ccc2c3c(ccc2c1)C(=O)/C(=C\O)CC3,102%
3,COc1ccc2c(c1)[n+](=O)c(/C=C/C(=O)c1cc(OC)c(OC)c(OC)c1)c(C)n2[O-],47.7%
4,CC(C)Sc1nc(Cl)c(C#N)c(-c2ccc(F)cc2)n1,101%
5,COc1ccc(N2CCN(CC(=O)N3CCN(c4nnc(-c5ccccc5)c(-c5ccccc5)n4)CC3)CC2)cc1,40.5%
6,COc1ccc([N+](=O)[O-])c(S(=O)(=O)c2ccc(Cl)cc2)n1,26.9%
7,O=C1/C(=C/c2cccc(Cl)c2)CCc2ccccc21,103%
8,CNc1nc(NC2CCCC2)nc(Sc2ccc(OC)cc2)n1,21% [100 µM]
9,COc1cccc(-c2nc3cc(NC(=O)c4ccc(Cl)c(C#N)c4)ccc3o2)c1,36.2%
10,CCCCCN1C(=O)CCC1=O,104%
11,C[C@]12CCC(=O)C=C1CCC1C2[C@@H](O)C[C@@]2(C)C1CC[C@]2(O)C(=O)COC(=O)CCC(=O)O (stereo not given in full),102%
12,CO[C@H]1/C=C/O[C@@]2(C)Oc3c(C)c(O)c4c(O)c(c(/C=N/N5C(C)CN(Cc6ccc(C#N)cc6)CC5C)c(O)c4c3C2=O)NC(=O)/C(C)=C\C=C\[C@H](C)[C@H](O)[C@@H](C)[C@@H](O)[C@@H](C)[C@H](OC(C)=O)[C@@H]1C (stereo not given in full),26.3%
13,NS(=O)(=O)c1ccc(-n2ncc3c(N/N=C/c4ccccc4)ncnc32)cc1,94.7%
14,Cc1ccc(C2=NNC(c3sc(Cl)nc3Cl)C2)cc1 (stereo not given),112%
15,Clc1ccc(C2c3ccccc3-c3nccn32)c(Cl)c1 (stereo not given),89.7%
16,O=c1oc2c(cc1-c1ccc([N+](=O)[O-])cc1)C(O)Oc1ccccc1-2 (stereo not given),103%
17,CCSc1nc(-c2ccco2)n2nc(-c3ccco3)cc2n1,88.8%
18,C(=C1c2ccccc2-c2ccccc21)c1ccccn1,96.5%
19,CCOc1cc(/C=C/C(=O)C(C(=O)/C=C/c2ccc(OC(=O)CNc3nnc(C)s3)c(OCC)c2)C(=O)CNc2nnc(C)s2)ccc1OC(=O)CNc1nnc(C)s1,-85.2% (active)
20,CN1C(=O)C(C2=NN(C=O)C(c3ccc(F)cc3)C2)C(=O)N(C)C1=O (stereo not given),107%

row,SMILES,growth
1,COc1ccc(CNC(=O)c2c(C)n([O-])c3ccccc3[n+]2=O)cc1,109%
2,C1=C(Cc2ccccc2)n2cnc3ncnc(c32)S1,87.2%
3,COc1cccc(C2=NN(C(C)=O)C(c3cc(OC)c(OC)c(OC)c3)C2)c1 (stereo not given),56.1%
4,COc1cccc(/C=C2\Cc3ccccc3C2=O)c1,104%
5,O=C1c2cccc3c([N+](=O)[O-])ccc(c23)C(=O)N1CCCCl,-96.1% [100 µM] (active)
6,CCSc1nc(-c2cccs2)n2nc(-c3ccco3)cc2n1,94.1%
7,COc1cc(C2CC(C3C(=O)N(C)C(=O)N(C)C3=O)=NN2c2cc(Cl)cc(Cl)c2)cc(OC)c1OC (stereo not given),96.3%
8,O=C1C=CC(=O)N1c1ccccc1N1C(=O)C=CC1=O,88%
9,O=C(Nc1ccccc1S)c1ccccc1,104%
10,CCCCCCCCCCCCCCCCNC(=O)Nc1ccc2ccccc2c1,108%
11,O=C(CNC(=O)c1cccc2ccccc12)Nc1ccccc1Oc1ccc(O)cc1,43.8% [5 µM]
12,COc1cc(-c2nnc(-c3nc(-c4cc(OC)c(OC)c(OC)c4)n4ccccc34)o2)ccc1N,62.2%
13,CC(C)=CCCC(C)c1ccc(C)c2c1OCN(CC1CCNCC1)C2 (stereo not given),92.9%
14,COc1ccc2nc(-c3ccc(Cl)cc3)cc(-c3nnc(SCC(=O)Nc4ccc(C(C)=O)cc4)n3-c3ccccc3)c2c1,108%
15,N#CSCC1CC(O)(c2ccccc2)C(c2ccccc2)C(c2ccc(Cl)cc2)O1 (stereo not given),-71.6% (active)
16,COc1ccc(/C=C2\CCc3ccccc3C2=O)cc1,111%
17,N#Cc1ncc(-c2ccc(C(F)(F)F)cc2)c(NC2CCCCCC2)n1,-1.84% (active)
18,CCOC(CNCc1cc(C)c2[nH]c3ccccc3c2c1C)OCC,88.3%
19,O[N+]1=CC=CCC1=S.On1ccccc1=S.[Zn],-91.2% (active)
20,CC(=O)OCC(=O)[C@@]1(O)CC[C@H]2[C@@H]3CCC4=CC(=O)CC[C@]4(C)[C@@]3(F)[C@@H](O)C[C@@]21C,98.5%
